Drawing on PubChem BioAssay AID2732 (Emory University Molecular Libraries Screening Center, 2010), this text covers inhibition for 99 compounds.

About 8,200 (3.7%) of roughly 220,000 compounds were called active. The full list was thinned out, with actives kept by preference. Unmarked numbers belong to inactive results.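 Rule for the calls: active = compounds that reduced the stress-induced luciferase reporter signal by more than about 70% of percent inhibition (limit read from the data); inactive = the rest.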

The nature of this assay: inhibitors of CHOP promoter induction, primary screen, cell-based, unfolded protein response, luciferase reporter (AID 2732).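 Note: 0% = tunicamycin plus vehicle and 100% = wells without tunicamycin.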 The conditions noted are these: CHO-K1 CHOP-promoter luciferase, tunicamycin-induced, 15-18 h; at 10 µM; hits give high values.
`NC1=NC(=O)C(Cc2cccc(Cl)c2Cl)S1` (centres undefined): the inhibition was -11.3%.
`CSc1sc(C(=O)NC(=O)NCc2cccnc2)c(C)c1-c1ccon1`: the inhibition is 28.4%.
Then `Cc1ccc(-c2noc(CSc3nnnn3-c3ccccc3)n2)cc1`, with 70.7% (active); and `COC(=O)[C@H](Cc1ccccc1)NC(=O)Nc1ccc(OC)cc1`, with 4.48%.
As to `CCn1nccc1C(=O)Nc1ccc(Cl)c(Cl)c1`, the inhibition is 0.72%.
With `COc1c(O)cc2oc(-c3ccc(O)c(O)c3)cc(=O)c2c1O`, the inhibition was -13.9%.
Regarding `C#CCO[C@@H]1C[C@H](n2cnc3c(=O)[nH]c(NC(=O)C(C)C)nc32)O[C@@H]1CO`, the inhibition is -12.9%.
Regarding `CC(C)(C)c1cc(C(=O)NN)n(Cc2ccc(Cl)cc2Cl)n1`, the inhibition was -7.9%.
Regarding `CC(=O)Nc1ccc(/C=N/Nc2ccc(C(=O)c3c(C)cc4ccccn34)cc2[N+](=O)[O-])cc1`, the inhibition was 17.2%.
For the compound `COc1cccc(Nc2nc(N)c([N+](=O)[O-])c(NCc3ccco3)n2)c1`, the inhibition was 38.9%.
Under `CC(C)(C)c1ccc(/C=C2\Oc3c(ccc(O)c3CN3CCN(CCO)CC3)C2=O)cc1` stands -15.1%.
`CC/C=C/C(=O)N1CC2(CC(c3cccc(NC(=O)CC)c3)=NO2)C[C@H]1C(N)=O` (some centres undefined): the inhibition is -5.15%.
In the case of `O=C(Nc1nnc(Cc2ccc(Cl)cc2)s1)c1ccncc1`, the inhibition was 2.85%.
Consider `C=CCn1c(SCc2nnc(-c3ccccc3)o2)nnc1C(O)c1ccccc1` (centres undefined), for which the inhibition is 14%.
For the compound `CCOC(=O)CNC(=O)CSc1nc2cccnc2n1CC`, the inhibition is 5.31%.
In the case of `COc1ccc(-c2csc(NC3OC(=O)c4ccccc43)n2)cc1` (centres undefined), the inhibition is -118%.
With `O=C(Nc1ccccc1C(=O)N1CCOCC1)c1ccc(CSc2ccccc2)cc1`, the inhibition is -8.2%.
For `O=C(Nc1ccccc1)Nc1nc2ccccc2s1`, the inhibition is -20.1%.
On to `O=C(Nc1nc2ccc(S(=O)(=O)N3CCCC3)cc2s1)C1CCCO1` (centres undefined), for which the inhibition is 9.58%.
Under `CCn1cc(C(=O)NCC2COc3ccccc3O2)c2cc(OC)c(OC)cc2c1=O` (centres undefined) stands 19.1%.
`O=C(NNS(=O)(=O)Cc1ccccc1)c1ccc([N+](=O)[O-])cc1`: the inhibition was 0.23%.
Turning to `O=C(CC(O)(C(F)(F)F)C(F)(F)F)Nc1ccc(Cl)c(Cl)c1`, the inhibition was 86% (active).
Then `COC(=O)c1ccc(S(=O)(=O)N(CCO)Cc2ccccc2)n1C`, with -4.99%; and `Nn1c(SCc2ccccc2)nnc1C1CCCCC1`, with -9.53%.
Under `CCOCc1nnc(NC(=O)CSc2ccc(C)cc2)s1` stands 12.8%.
Consider `Cc1ccc(OCC(=O)Nc2nnc(-c3ccco3)s2)cc1`, for which the inhibition was 82.2% (active).
Take `CCOC(=O)CSc1ccccn1`: the inhibition is -0.03%.
On to `COc1ccccc1NC(=O)CCCc1c[nH]c2ccccc12`, for which the inhibition was 0.61%.
Turning to `Cc1nc(-c2nnc(SCC(=O)Nc3cc(C(F)(F)F)cc(C(F)(F)F)c3)n2C)cs1`, the inhibition was 61.4%.
On to `COC(=O)c1sccc1NC(=O)CC1C(=O)NCCN1C(=O)Nc1ccc(F)cc1F` (centres undefined), for which the inhibition is 12.3%.
For `Cc1nnc(SCc2ccc(C(=O)c3ccc(Cl)cc3)o2)n1-c1ccccc1`, the inhibition was 24.9%.
For the compound `Cc1cccc(NC(=O)CSc2nnc(CCNC(=O)OC(C)(C)C)o2)c1C`, the inhibition was -14.5%.
`CCOC(=O)c1c(C)[nH]c2c1-c1ccccc1C(=O)C2=O`: the inhibition was 108% (active).
Then `CCN1/C(=C/C(=S)Nc2ccccc2)Sc2ccccc21`, with -10.3%; and `CCC1=C/C(=C\c2ccc3c(c2)OCO3)C(=O)S1`, with 47.3%.
For the compound `COc1ccc(CNC(=O)CCC(=O)Nc2nnc(C(C)C)s2)cc1`, the inhibition is 11.9%.
Consider `O=C1NNC(c2ccccc2)=N/C1=C\c1ccc(Cl)cc1`, for which the inhibition was 24.3%.
Regarding `CC1Cc2ccccc2N1CC(=O)Nc1ccc(S(N)(=O)=O)cc1` (centres undefined), the inhibition was -11.8%.
As to `O=C(CCl)Nc1ccc(Sc2ccc(NC(=O)CCl)cc2)cc1`, the inhibition is 106% (active).
For `Cc1ccsc1/C=N/NC(=O)Cc1cc(=O)[nH][nH]1`, the inhibition is 10.3%.
Then `CCC1C(C#N)=C(SC)NC2=C1C(=O)CC(C)(C)C2` (centres undefined), with 73.6% (active); and `COc1ccc(CC(=O)Nc2ccc(C(=O)NC(C)(C)C)cc2)cc1`, with 19.1%.
Consider `COc1ccc(Cl)cc1S(=O)(=O)N1CCC(O)(c2ccc(Cl)cc2)CC1`, for which the inhibition is 19.7%.
As for `Cc1c(C)c(C)c2[nH]c(=S)[nH]c2c1C`, the inhibition was 20.2%.
Turning to `Cn1c(=O)c2[nH]c(NCC3CCCO3)nc2n(-c2ccccc2)c1=O` (centres undefined), the inhibition was 8.41%.
Consider `C[C@H](NC(=O)c1nc[nH]c1C(=O)N[C@@H](C)C(=O)OC(C)(C)C)C(=O)OC(C)(C)C`, for which the inhibition is 1.44%.
`CO/N=C/c1ccc(N2CCN(C(=O)c3cccc(Cl)c3)CC2)c([N+](=O)[O-])c1`: the inhibition is 71.8% (active).
As to `O=C(CCCl)Nc1ccc(S(=O)(=O)NCc2ccco2)cc1`, the inhibition is -12.6%.
Take `[O-][N+]12CCCCC1CCCC2CO` (centres undefined): the inhibition was -6.34%.
Under `Cc1ccc(-c2cn3cc(C)ccc3n2)cc1` stands 95.9% (active); under `Cc1cccc(Cn2c(SCCO)nc3c2c(=O)n(C)c(=O)n3C)c1`, 16.8%; under `NC(=O)C1CCN(Cc2nc3c(Br)cc(Br)cc3c(=O)[nH]2)CC1`, 13.6%.
In the case of `Cn1c(SCC(=O)Nc2ccc(Br)cc2F)nnc1-c1ccco1`, the inhibition was 24.1%.
For `Cn1cc(S(=O)(=O)NC(c2ccccc2)c2ccccc2)c(=O)n(C)c1=O`, the inhibition was 9.19%.
`CCCN(c1ccc(C)cc1)c1nc(=O)c2cccnc2s1`: the inhibition is 12.3%.
For the compound `Fc1ccccc1C(c1nnnn1Cc1ccc2c(c1)OCO2)N1CCN(Cc2ccccc2)CC1` (centres undefined), the inhibition is 97.9% (active).
On to `O=C(CSc1nnc2n1CCCN2)c1ccccc1`, for which the inhibition was -11.1%.
With `CSCC[C@H](NC(=O)NC1CCCC1)C(=O)O`, the inhibition is -0.23%.
With `O=C(O)/C=C/c1ccc2c(c1)OCCO2`, the inhibition was -23.6%.
Turning to `O=C(NCCCN1CCOCC1)c1ccc([N+](=O)[O-])cc1[N+](=O)[O-]`, the inhibition is -3.24%.
For `Cc1cc(=O)oc2c(C(=O)c3ccccc3)c(OCC(N)=O)ccc12`, the inhibition was 6.93%.
Then `O=C(Nc1ccccc1)Nc1nnc(COc2ccccc2F)s1`, with 9.53%; and `CCCN(CC1COc2ccccc2O1)C(=S)Nc1ccc(C)cc1` (centres undefined), with 28.3%; and `CCc1nc(NCCO)c(C#N)c2c1CCCC2`, with 17.2%.
Under `CCCCCn1c(SCCC(C)C)nc2c1c(=O)[nH]c(=O)n2C` stands 97.9% (active).
As for `CC1CCN(c2ccc([N+](=O)[O-])c(SCCO)c2)CC1`, the inhibition is 7.43%.
`COc1ccc(C)cc1-n1nnnc1SCc1nc2ccccc2c(=O)[nH]1`: the inhibition was 12.6%.
Regarding `Cn1c(SCC(=O)N2CCOCC2)nnc1-c1ccc2ncccc2c1`, the inhibition was -14.7%.
Then `COCCn1c(C)cc(C2=NNC(=Nc3ccc(F)cc3)SC2)c1C`, with -7.2%; and `Cc1[nH]n(C)c(=O)c1N=Nc1ccc(S(C)(=O)=O)cc1`, with 7.35%.
As to `O=C(c1ccc(Cl)cc1)c1cnc(Nc2ccccc2)s1`, the inhibition was 70.1% (active).
In the case of `O=c1c2ccccc2cnn1Cc1n[nH]c(=S)n1-c1ccccc1F`, the inhibition was 5.73%.
For the compound `O=C(NC(=O)N1CCSCC1)c1c(Cl)cccc1Cl`, the inhibition was 12.1%.
Turning to `O=C(Nc1ccc(S(=O)(=O)Nc2nccs2)cc1)c1cccc(S(=O)(=O)N2CCOCC2)c1`, the inhibition was -32.6%.
Regarding `Cc1ccc(C)c2c1cc(C)c1nnc(SCC(=O)Nc3cccc(C(=O)O)c3)n12`, the inhibition was -9.73%.
Then `COC(=O)CSc1ncnc2c1cnn2-c1ccc(C)cc1C`, with -4.08%.
Consider `Cc1ccc(N=C2NC(=O)/C(=C/C=C/c3ccco3)S2)cc1C`, for which the inhibition was 84.4% (active).
As for `CCOc1ccc2c(c1)C(c1ccc(C)cc1)=NNC(c1ccc(C)cc1)=N2`, the inhibition is 37.2%.
For `Cc1cc(-c2n[nH]c(=S)n2/N=C/c2ccco2)n[nH]1`, the inhibition was -10.9%.
For `CCCCCOC(=O)NCCOC(=O)Nc1ccc(C(=O)OCC)cc1`, the inhibition was 83.8% (active).
Turning to `COC(=O)c1c(C(=O)OC)c2n(c1C)CCS2`, the inhibition was 14.2%.
As to `Cc1ccc(-c2noc(CSc3nnc(-c4ccccc4)n3C)n2)cc1`, the inhibition is 66.5%.
Turning to `Cc1ccc2c(C)c(C(=O)N3CCC(N4CCC(C(=O)NC5CC5)CC4)CC3)oc2c1`, the inhibition is 25.5%.
Take `Cc1ccc(C2(C(F)(F)F)N=C3Sc4cc(C)cc(C)c4N3C(=O)N2)cc1` (centres undefined): the inhibition is 76.7% (active).
In the case of `O=C(O)COCC(=O)NCc1csc2ccc(Cl)cc12`, the inhibition is 1.58%.
For the compound `CCN(CC)CC(=O)c1c[nH]c2ccc(OC)cc12`, the inhibition is -4.19%.
As for `Cc1ccc(-c2csc(SCC(=O)Nc3cc(C)on3)n2)cc1`, the inhibition is 32.5%.
For `CCOC(=O)/C(C#N)=C/c1ccc(OCC(=O)Nc2ccccc2)c(OC)c1`, the inhibition was 77.3% (active).
In the case of `O=C(Nc1ccc(Br)cn1)C1CCN(S(=O)(=O)c2cccs2)CC1`, the inhibition is 42.9%.
As for `O=C(Cc1csc(Nc2nc(=S)[nH]c3ccccc23)n1)NCCCN1CCN(c2cccc(Cl)c2)CC1`, the inhibition was 79.8% (active).
Under `COc1ccc(N2CCN(c3ccc([N+](=O)[O-])nc3)CC2)cc1` stands 10.8%.
For the compound `CCCCSc1nc2c(c(=O)n1CC)SC(C)C2` (centres undefined), the inhibition was 97.1% (active).
Consider `CCOC(=O)/C(=C\c1ccc([N+](=O)[O-])cc1)C(=O)c1cc(C(C)=O)c(Nc2ccccc2)s1`, for which the inhibition was 112% (active).
For `COc1ccc2oc(=O)c(C(=O)N3CCN(c4ccccc4F)CC3)cc2c1`, the inhibition was 25.2%.
In the case of `CCOc1cc2c(Cl)ncnc2c(OCC)c1OCC`, the inhibition was 23.1%.
Under `Cc1cc(C)cc(OCC(=O)O/N=C(\N)Cc2ccc([N+](=O)[O-])cc2)c1` stands 13.5%; under `COc1ccc2[nH]c(=S)cc(C)c2c1`, -0.1%.
On to `COc1ccc(Br)c2c1C(=O)CC2`, for which the inhibition is 10.2%.
Then `COC(=O)c1ccc(NC(=O)Nc2ccc(C)cc2)cc1`, with 26.6%.

A word on the inhibition: it is the drop in the measured response relative to a control, in per cent.
